Reference: PubChem BioAssay AID1036 (National Center for Advancing Translational Sciences (NCATS), 2008)
Records with an inconclusive call do not appear. Activity calls are given as the source filed them. Calls come from the whole dose curve.

Test: NSCLC 1 Cell Viability Secondary Assay for qHTS Assay for Epigenetic Modulator
Conditions: NSCLC 1 cells viability, MTS absorbance, 4 days
Source text: NIH Molecular Libraries Screening Centers Network [MLSCN] NIH Chemical Genomics Center [NCGC] MLSCN Grant: 1 X01 MH079860-01 Assay Provider: Elisabeth D. Martinez, University of Texas SW Medical Center NCGC Assay Overview: This secondary assay characterizes selected actives identified in the qHTS of the Locus Derepression (LDR) assay (PubChem AID 597). The LDR assay detects the derepression of a GFP reporter that is stably integrated in a region of the genome of murine c127i mammary cells that is presumably silenced. Compounds that cause derepression of the locus to express GFP are identified by enumerating GFP positive cells using a laser-scanning microplate cytometer. Selected LDR actives were assayed for killing of NSCLC 1, a patient-derived nonsmall cell lung carcinoma line. Known epigenetic drugs, like histone deacetylase inhibitors, can block cancer cell growth. NSCLC 1 cell viability was measured using Cell Titer 96 AQueous One (Promega), an assay which detects the ability of metabolically active cells to reduce a tetrazolium salt substrate (MTS), into a soluble formazan product that can be measured by colorimetry.
NCGC Assay Protocol Summary NSCLC 1 cells were plated in 96-well flat bottom tissue culture dishes (Corning) and grown overnight at 37 C and 5% CO2, then treated with compounds, incubated 4 days, and assayed for viability using the Cell Titer 96 AQueous One kit (Promega) according to the manufacturer's protocol. Absorbance at 490 nm and 650 nm (reference) was measured by a Spectra Max (Molecular Devices). Data were normalized to the untreated control (100% viability). Each cell line was tested in one or two independent assays, each containing 4 or 8 replicates. For further details, see R.L. Johnson, W. Huang, A. Jadhav, C.P. Austin, J. Inglese, E.D. Martinez, A Quantitative High-Throughput Screen Identifies Potential Epigenetic Modulators of Gene Expression, Analytical Biochemistry (2007), doi: 10.1016/j.ab.2007.12.028

Row | Compound | Potency | outcome
1 | O=Nc1ccc(O)c2ncccc12 | 4 µM (active) | 
2 | CC(C)C(=O)NC(c1ccco1)c1ccc2cccnc2c1O (configuration not stated) | 1 µM (active) | 
3 | CC(C)C(=O)NC(c1ccc(N(C)C)cc1)c1ccc2cccnc2c1O (configuration not stated) | 0.3 µM (active) | 
4 | CC(/C=C/C(=O)NO)=C\[C@@H](C)C(=O)c1ccc(N(C)C)cc1 | 0.1 µM (active) | 
5 | CN1C(=S)SC(c2ccccc2)N(C)C1c1ccccc1 (configuration not stated) |  | inactive
6 | O=C(CSc1cccc2cccnc12)NCc1ccccc1 |  | inactive
7 | CC(C)C(=O)NC(c1ccco1)c1cc([N+](=O)[O-])c2cccnc2c1O (configuration not stated) | 8 µM (active) | 
